Where “and” joins values, the source holds several entries; their conditions need not be identical. Equal entries are not always repeated. About 410 (0.15%) of roughly 270,000 compounds were called active. Rule as the data show it: active = activation above about 40%; inactive = the rest, inconclusive results apart. Only a selection was taken, and actives are over-represented in it overall. More than one record can exist for a structure, and the calls need not agree.
Test system: Aedes aegypti neuropeptide Y-like receptor 7 (NPYLR7)
Test: agonists of mosquito NPYLR7 receptor, primary screen, cell-based, Aedes aegypti, calcium fluorescence, mosquito biting behavior (AID 1259423);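 also: 0% = vehicle and 100% = reference agonist at the receptor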
Conditions: HEK293T NPYLR7/Galpha15, GCaMP6s calcium fluorescence, at 10 µM, stronger effect = higher value
[1] = measured here: Max-Min RFU normalised activation

| Structure (SMILES) | activation | activation [1] |
| --- | --- | --- |
| CCOc1nc(-c2ccc(C(F)(F)F)cc2)n(-c2ccc(NCC(O)COCc3ccccc3)cc2)n1 (stereo unspecified) | -2.33% (inactive) | 4.92% |
| O=S(=O)(Nc1ccccc1OC(F)F)c1ccccc1F | -1.67% (inactive) | -2.18% |
| Cc1nc2c(=O)n(CC(=O)Nc3ccc(F)cc3)nc(-c3ccc(F)cc3)c2s1 | -3.19% (inactive) | -5.39% |
| COc1ccc(OC)c(S(=O)(=O)N2CCCC(c3nc4ccccc4s3)C2)c1 (stereo unspecified) | -8.36% (inactive) | -7.77% |
| O=C(c1ccco1)N(Cc1cccc(Cl)c1)CC1CC(c2ccccc2F)=NO1 (stereo unspecified) | -2.38% (inactive) | 16.5% |
| O=C(c1cnn(-c2ccccc2)n1)N1CCCC(COCc2ccccc2)C1 (stereo unspecified) | 97.3% (active) | 92.7% |
| COc1cc(C(=O)N2CCOC(c3ccccc3)C2)cc(OC)c1C (stereo unspecified) | 77.6% (active) | 58.9% |
| COc1ccc(C(=O)C=Cc2cc(Br)c(O)c(OC)c2)cc1F | 172% (active) | 160% |
| COc1cc2c(cc1O)[C@@H](Cc1ccc(O)cc1)[N+](C)(C)CC2 | 5.5% (inactive) | -4.18% |
| CC(=O)N1CCc2c(sc(NC(=O)c3cccs3)c2-c2nc3ccccc3s2)C1 | 3.8% (inactive) | 5.03% |
| Cn1nc(C(F)(F)F)cc1C(=O)N1CCCC(O)(CO)CC1 (stereo unspecified) | 3.25% (inactive) | 1.85% |
| CN(Cc1ncc[nH]1)C1CCN(c2ccc3c(c2)OCO3)CC1 | -10.3% (inactive) | -10.5% |
| O=C(NCC1CCCO1)c1cccc(Nc2c(Oc3cccc(Cl)c3)cnn(-c3ccccc3)c2=O)c1 (stereo unspecified) | 0.00562% (inactive) | 12.8% |
| Cc1c(C(=O)NCc2ccc(C#N)cc2)sc(=O)n1Cc1ccc(C(=O)N(C)C)cc1 | 2.34% (inactive) | -0.426% |
| COc1ccc(CC2c3cc(OC)c(OC)cc3CC[N+]2(C)CCC(=O)OCCCCCOC(=O)CC[N+]2(C)CCc3cc(OC)c(OC)cc3C2Cc2ccc(OC)c(OC)c2)cc1OC (stereo unspecified) | 41.9% (inactive) and -3.83% (inactive) and 69.2% (active) | 33.2% and 2.45% and 52.5% |
| CCCn1nccc1C(=O)Nc1cc2c(C)cc(=O)oc2cc1C | -4.21% (inactive) | -5.15% |
| NC(=O)CN1C(=O)COc2ccccc21 | -19.8% (inactive) | -26.8% |
| NC(=O)[C@@H]1CN2CCN(C(=O)c3ccco3)C[C@@H]2[C@H]1c1ccccc1 | 2.73% (inactive) | 0.0894% |
| C=C(C)Cn1c(C2CC(=O)N(c3ccccc3CC)C2)nc2ccccc21 (stereo unspecified) | -1.84% (inactive) | 23.5% |
| O=C(c1ccc(-n2cnnn2)cc1)N1CCCC(N2CCCC2)C1 (stereo unspecified) | 6.38% (inactive) | 2.39% |
| c1csc(-c2nc(CSc3nnc(-c4cccs4)n3C3CC3)co2)c1 | -0.388% (inactive) | 7.96% |

| Structure (SMILES) | activation | activation [1] |
| --- | --- | --- |
| Cc1ccc(Sc2ncccc2C(=O)N2CCN(c3nccc(-c4cccc(C(F)(F)F)c4)n3)CC2)cc1 | 14% (inactive) | 18.9% |
| Cc1ccccc1-c1noc(CN2CCN(C(=O)c3cc(C4CC4)[nH]n3)CC2)n1 | 0.903% (inactive) | 0.506% |
| COCCCN1COc2ccc3c(c2C1)O/C(=C\c1cccc(OC)c1OC)C3=O | 26.3% (inactive) | 20.7% |
| Cc1c(C(=O)N2CCCCC2CCc2ccc(O)cc2)oc2c(F)cccc12 (stereo unspecified) | -1.59% (inactive) | -5.83% |
| CCN(CC)C(=O)C1(C)CCN1C(=O)Cc1ccc(-c2ccccc2)cc1 (stereo unspecified) | 4.71% (inactive) | 3.32% |
| COc1cc(C=C2SC(=S)NC2=O)cc(Br)c1O | 668% (active) | 942% |
| CCN(CC)c1ccc2cc(-c3nnc(Nc4ccccc4F)s3)c(=O)oc2c1 | -10.4% (inactive) | -12.8% |
| CN1CCOC(CCNC(=O)CCC(=O)N2CCCCCC2)C1 (stereo unspecified) | 1.36% (inactive) | -0.93% |
| CCOC(=O)C(C)Sc1ccc(NC(=O)C(C)C)nn1 (stereo unspecified) | 0.376% (inactive) | -0.597% |
| C=CCN(Cc1csc(COc2ccc(C)c(C)c2)n1)C(=O)c1cccc(OC)c1 | -4.71% (inactive) | 3.47% |
| CCC(CO)[n+]1c(C)cc(C=C2Sc3ccccc3N2CC)cc1C (stereo unspecified) | 56.5% (active) | 44.4% |
| CN(Cc1cc(-c2ccncc2)no1)Cc1cn[nH]c1-c1cccc(F)c1 | 1.92% (inactive) | 4.35% |
| CC1CCN(C(=O)C(C)Nc2ccc3c(c2)OCO3)CC1 (stereo unspecified) | 3.12% (inactive) | 1.09% |
| CCOC(=O)OC(C)OC(=O)C1N2C(=O)C(NC(=O)[C@H](N)c3ccccc3)C2SC1(C)C (stereo partly specified) | -11.5% (inactive) | -16.7% |
| COc1cccc(/C=C2\Oc3c(ccc4c3CN(Cc3ccncc3)CO4)C2=O)c1 | 66.8% (active) | 55.3% |
| c1ccc2c(-c3noc4c3CN(CC3CCCO3)CC4)cccc2c1 (stereo unspecified) | 14.2% (inactive) | 6.24% |
| Cc1c(-c2ccccc2)c(=O)oc2c3c(ccc12)OCN(Cc1cccnc1)C3 | -8.96% (inactive) | -15.9% |
| COCc1c(Br)c(C)nc(OCC(=O)N/N=C\c2cc(Br)c(OCc3ccc(Cl)cc3)c(OC)c2)c1C#N | 25.2% (inactive) | 27.7% |
| COc1cc2c(cc1OC)C(c1ccccc1)N(C(=O)c1cc3c(s1)-c1ccccc1OC3)CC2 (stereo unspecified) | -0.991% (inactive) | 6.66% |
| CC(C)OCCCNC(=O)c1ccc(-c2cccc(C(F)(F)F)c2)s1 | -2.79% (inactive) | 5.92% |
| Fc1ccc(-c2cnc(NCCc3ccccn3)cn2)cc1Cl | -2.76% (inactive) | -5.38% |

| Structure (SMILES) | activation | activation [1] |
| --- | --- | --- |
| Cc1ccc(Cl)cc1NC(=O)CN1C(=O)c2ccc([N+](=O)[O-])cc2C1=O | -3.83% (inactive) | -10.3% |
| CC(=O)c1ccc(C(=O)Nc2sc3c(c2-c2nc4ccccc4s2)CCN(C)C3)cc1 | 12.4% (inactive) | 11.3% |
| Cc1cc2nc3c(=O)[nH]c(=O)nc-3n(C[C@H](O)[C@H](O)[C@H](O)CO)c2cc1C | 71.4% (active) | 64.2% |
| Cn1cc(NC(=O)Nc2cccc(N3CCCCCC3)c2)cn1 | 8.13% (inactive) | 3.07% |
| O=C(O)c1[nH]ncc1CN1CCc2onc(-c3ccc(C(F)(F)F)cc3)c2C1 | 78.5% (active) | 41.2% |
| CC(C)CC(NC1CCN(C(=O)c2ccccc2)CC1)c1ncnn1C (stereo unspecified) | 8.96% (inactive) | 6.07% |
| COC(=O)C1=C(NC(=O)CSCc2ccccc2)CCS1 | -1% (inactive) | -1.58% |
| COc1ccc(NC(=O)C(C)SCc2cccc(C(F)(F)F)c2)cc1 (stereo unspecified) | -0.635% (inactive) | -2.01% |
| CCC(=O)Nc1cccc(OCC(=O)N2CCCC2c2nonc2C)c1 (stereo unspecified) | -16.1% (inactive) | -16.7% |
| Nc1[nH]n(-c2c(Cl)cc(Cl)cc2Cl)c(=O)c1N=Nc1cccc(C(F)(F)F)c1 | -0.505% (inactive) | -6.22% |
| O=C1NC(c2ccc(Cl)cc2)C(C(=O)c2ccccc2)C(O)(C(F)(F)F)N1 (stereo unspecified) | -3.23% (inactive) | -4.42% |
| Cc1ccc(CNc2oc(-c3ccc(S(=O)(=O)N(C)Cc4ccccc4)cc3)nc2C#N)cc1 | -0.355% (inactive) | 4.09% |
| COCCN(Cc1cc(NC(=O)c2cccc(F)c2)ccc1N(C)C)C(=O)NC(C)(C)C | -2.37% (inactive) | -0.561% |
| CCCCN(C)C(=O)c1cnn(-c2ccccc2)c1 | 0.0336% (inactive) | -1.33% |
| COc1ccc(C)c2sc(N(CCCN3CCOCC3)C(=O)c3ccc([N+](=O)[O-])cc3)nc12 | -0.485% (inactive) | -6.29% |
| Cc1ccc(C2(c3noc(CN(C)Cc4ccc5ccccc5n4)n3)CCCC2)cc1 | 32.2% (inactive) and 4.89% (inactive) | 24.1% and 13.2% |
| CN1CC2(CCCN(C(=O)c3cccc(Cn4cccn4)c3)CC2)OC1=O (stereo unspecified) | 33.4% (inactive) | 15.5% |
| CCOC(C)c1noc(CNC2(c3noc(CC)n3)CCCC2)n1 (stereo unspecified) | 3.73% (inactive) | 1.21% |
| c1ccc(Nc2nc(-c3ccco3)nc3ccccc23)cc1 | -1.91% (inactive) | 4.58% |
| CC(=O)N[C@H]1C[C@@H](c2c(C)nc3sccn23)O[C@@H](C2CCCCC2)C1 | 19.4% (inactive) | 3.2% |
| COc1ccc(-c2cccc(-c3nnc(C)s3)c2)c(OC)c1 | 2.95% (inactive) | 1.01% |

| Structure (SMILES) | activation | activation [1] |
| --- | --- | --- |
| CCOc1ccc(NC(=O)CSc2nc3c(c(=O)n2CCOC)SC(C)C3)cc1 (stereo unspecified) | 3.32% (inactive) | 0.972% |
| COCCN(CC(=O)N1CCc2sccc2C1c1ccccc1)C(=O)COCc1ccccc1 (stereo unspecified) | 1.27% (inactive) | 4.39% |
| Cc1csc(=Nc2ccccc2)n1C1CCCC1 | 1.06% (inactive) | 7.29% |
| CSc1[s+]sc2c1-c1ccc(C)cc1NC2(C)C | -1.46% (inactive) | 5.63% |
| COc1cc(OC)c(OC)cc1/C=C1/SC(=S)NC1=O | -3.39% (inactive) | -7.58% |
| Fc1ccc(N2CCC(N3CCCC(Nc4ccccc4)C3)CC2)cc1 (stereo unspecified) | -4.09% (inactive) and -0.074% (inactive) | -9.41% and 0.61% |
| CCCCCCCC(=O)Nc1c(-c2ccc(Cl)cc2)nc2cc(C)ccn12 | -5.12% (inactive) | 1.14% |
| CCCCCCC(=O)Nc1c(-c2ccc(OC)c(OC)c2)nc2cc(C)ccn12 | -2.82% (inactive) | 4.02% |
| CCc1cccc2sc(N(Cc3ccccn3)C(=O)c3cccc(S(=O)(=O)CC)c3)nc12 | 1.88% (inactive) | -3.52% |
| CCC1CCCCN1C(=O)CSc1c(C)[nH]c2ccccc12 (stereo unspecified) | -1.59% (inactive) | -2.64% |
| C/C(=N/Nc1nc2c(s1)CCCC2)c1ccc(Cl)cc1 | 0.513% (inactive) | 5.88% |
| CC(c1cccs1)N(C)C(=O)c1n[nH]c(C2CC2)c1Br (stereo unspecified) | -2.08% (inactive) | 0.622% |
| COc1ccc(C)c2sc(N(Cc3ccccc3)C(=O)c3ccc([N+](=O)[O-])o3)nc12 | 3.04% (inactive) | 0.795% |
| CCOc1cc(/C=C(\C#N)c2nc3ncc(Br)cc3[nH]2)ccc1O | 90.2% (active) | 69.1% |
| CC(C)(Oc1ccc(Cl)cc1)C(=O)Nn1cnc2c(cnn2-c2ccccc2)c1=O | 2.94% (inactive) | -1.1% |
| CCOc1ccc(/C=C(\C#N)c2[nH]nc(N)c2C#N)cc1OCC | -1.82% (inactive) | -4% |
| COc1ccc2cc(C3CN(C(=O)c4ccc[nH]4)CCO3)ccc2c1 (stereo unspecified) | -5.79% (inactive) | -7.4% |
| COc1cccc(OC)c1-c1cnnc(NCCN2CCCc3ccccc32)n1 | 19.3% (inactive) | 11.8% |
| Nc1c(Oc2ccccc2)cc(Nc2ccccc2)c2c1C(=O)c1ccccc1C2=O | -6.94% (inactive) | -5.96% |
| CCOC(=O)c1ccc2c(c1)nc(SCc1cccc(C(=O)OC)c1)n2Cc1cccc(F)c1 | -6.01% (inactive) | -4.5% |
